# ChEMBL document CHEMBL3988442, “University of Dundee, Small-Polar-MMV Screening Library” (2021)
# For some assays here: Measured potencies and affinities stand elsewhere.
# Columns and labels:
# Set-up in all cases: scale not given: direction of the effect not stated beside the values
# [1] = target: Protein translocase subunit SecA (Escherichia coli (strain K12)) (UniProt P10408); assay: Assay to Identify E. coli SecA ATPase Inhibitors; assay type: functional; settings: 30 µM
# [2] = target: T1, Ubiquitin-activating enzyme e1, putative (Leishmania donovani (strain BPK282A1)) (UniProt E9BSI1); assay: Leishmania donovani Ubiquitin Activating Enzyme (LdE1); assay type: functional; settings: 30 µM
# T1 sequence (whole entry): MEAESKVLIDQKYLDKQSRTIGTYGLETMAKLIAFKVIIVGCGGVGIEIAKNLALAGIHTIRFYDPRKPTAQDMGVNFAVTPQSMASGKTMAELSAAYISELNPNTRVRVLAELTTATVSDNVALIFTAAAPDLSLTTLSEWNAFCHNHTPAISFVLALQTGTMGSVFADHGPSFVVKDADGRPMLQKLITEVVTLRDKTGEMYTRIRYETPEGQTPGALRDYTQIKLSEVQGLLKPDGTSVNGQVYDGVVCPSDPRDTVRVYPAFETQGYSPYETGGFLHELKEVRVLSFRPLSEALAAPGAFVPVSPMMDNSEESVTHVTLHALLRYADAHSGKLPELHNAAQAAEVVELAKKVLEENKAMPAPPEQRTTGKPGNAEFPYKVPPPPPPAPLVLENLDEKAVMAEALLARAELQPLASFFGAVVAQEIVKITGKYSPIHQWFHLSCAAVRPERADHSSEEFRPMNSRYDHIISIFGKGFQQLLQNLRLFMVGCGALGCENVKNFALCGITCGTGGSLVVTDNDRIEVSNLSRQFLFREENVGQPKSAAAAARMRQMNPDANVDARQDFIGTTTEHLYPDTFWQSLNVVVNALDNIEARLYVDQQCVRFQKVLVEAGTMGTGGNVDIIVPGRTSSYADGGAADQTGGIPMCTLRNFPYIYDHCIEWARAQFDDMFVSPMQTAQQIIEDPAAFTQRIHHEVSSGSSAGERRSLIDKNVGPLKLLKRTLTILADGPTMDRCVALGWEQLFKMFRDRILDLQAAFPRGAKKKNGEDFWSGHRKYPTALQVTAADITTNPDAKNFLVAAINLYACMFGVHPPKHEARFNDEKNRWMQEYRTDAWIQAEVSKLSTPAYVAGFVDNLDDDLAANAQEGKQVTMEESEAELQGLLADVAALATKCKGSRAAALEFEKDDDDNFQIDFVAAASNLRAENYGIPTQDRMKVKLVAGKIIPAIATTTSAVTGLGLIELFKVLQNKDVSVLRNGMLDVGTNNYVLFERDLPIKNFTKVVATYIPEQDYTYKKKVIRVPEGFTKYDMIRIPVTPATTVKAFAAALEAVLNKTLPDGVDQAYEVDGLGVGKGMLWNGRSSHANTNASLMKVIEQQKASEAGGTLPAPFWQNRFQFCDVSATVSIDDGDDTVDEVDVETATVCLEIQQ
# [3] = target: AMP-activated protein kinase, AMPK (Homo sapiens) (UniProt P54646+O43741+P54619+Q9UGJ0+Q9Y478+Q13131+Q9UGI9); assay: AMP-dependent Kinase enzyme assay. An in vitro enzyme assay that detects ADP turnover that is directly proportional to AMPK activity. This uses naive AMPK that is activated during the assay with MK-8722; assay type: functional; settings: 30 µM
# [4] = target: Sialic acid-binding Ig-like lectin 9 (Homo sapiens) (UniProt Q9Y336); assay: Hs-Siglec9 ALPHAscreen SOP 20170721; settings: 10 µM
# Sequence of Sialic acid-binding Ig-like lectin 9 (Homo sapiens) (Q9Y336 whole entry): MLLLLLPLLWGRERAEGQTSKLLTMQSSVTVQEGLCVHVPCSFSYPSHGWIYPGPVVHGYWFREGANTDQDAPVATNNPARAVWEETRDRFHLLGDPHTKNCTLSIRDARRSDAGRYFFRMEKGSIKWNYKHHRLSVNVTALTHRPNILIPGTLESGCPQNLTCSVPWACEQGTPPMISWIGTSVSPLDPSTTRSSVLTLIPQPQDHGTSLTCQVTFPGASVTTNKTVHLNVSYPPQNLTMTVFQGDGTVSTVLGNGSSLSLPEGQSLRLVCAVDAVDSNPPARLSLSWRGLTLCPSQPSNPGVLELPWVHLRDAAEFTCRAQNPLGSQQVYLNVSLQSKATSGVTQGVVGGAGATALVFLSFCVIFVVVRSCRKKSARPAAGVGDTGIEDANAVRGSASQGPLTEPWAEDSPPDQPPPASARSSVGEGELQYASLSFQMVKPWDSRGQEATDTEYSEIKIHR
# [5] = test system: Trypanosoma cruzi; assay: Trypanosoma cruzi phosphomannomutase and mannose-1-phosphate guanylyltransferase assay; assay type: functional; settings: 10 µM
# [6] = target: T2, Arginase-2, mitochondrial (Homo sapiens) (UniProt P78540); assay: in vitro enzyme assay to detect the production of urea directly proportional to the activity of Arginase II; assay type: functional; settings: 33.3 µM; note: in the data most compounds retested in dose-response had high values
# T2 sequence (whole entry): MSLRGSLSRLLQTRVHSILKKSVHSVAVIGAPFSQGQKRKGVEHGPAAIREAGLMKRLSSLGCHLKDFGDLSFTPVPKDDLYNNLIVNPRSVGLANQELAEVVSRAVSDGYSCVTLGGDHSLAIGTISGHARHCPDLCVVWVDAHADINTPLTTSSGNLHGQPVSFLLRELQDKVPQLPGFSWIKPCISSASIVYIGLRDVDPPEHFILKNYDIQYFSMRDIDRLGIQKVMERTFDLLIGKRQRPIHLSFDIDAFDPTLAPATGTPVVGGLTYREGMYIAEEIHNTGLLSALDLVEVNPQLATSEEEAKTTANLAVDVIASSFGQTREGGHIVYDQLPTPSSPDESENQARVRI
# [7] = target: T3, Proteasome subunit beta (Trypanosoma cruzi) (UniProt O96673); assay: Trypanosoma cruzi proteasome chymotrypsin-like activity (TcProtChymo) assay.; note: in the data most compounds retested in dose-response had high values; assay type: functional; settings: 9.37 µM
# T3 sequence (whole entry): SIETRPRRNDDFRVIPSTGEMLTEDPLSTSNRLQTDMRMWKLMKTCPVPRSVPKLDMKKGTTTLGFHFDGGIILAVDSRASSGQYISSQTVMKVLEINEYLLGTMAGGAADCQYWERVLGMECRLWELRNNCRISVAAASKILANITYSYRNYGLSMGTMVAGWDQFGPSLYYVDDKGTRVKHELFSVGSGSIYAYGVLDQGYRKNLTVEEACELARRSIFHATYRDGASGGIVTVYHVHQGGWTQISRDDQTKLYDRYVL
# [8] = species on record: Homo sapiens; assay: To identify inhibition of the IFN signalling (Jak-Stat) pathway via expression of an eGFP reporter gene under the control of an IFN-stimulated response element (ISRE) containing MxA promoter.; assay type: functional; settings: 30 µM
# [9] = target: T4, Tyrosyl-tRNA synthetase, putative (Trypanosoma cruzi (strain CL Brener)) (UniProt Q4DSP6); assay: Trypanosoma cruzi tyrosyl tRNA synthetase (TcYRS) _High Tyrosine SOP; assay type: functional; settings: 30 µM; note: in the data most compounds retested in dose-response had high values
# T4 sequence (whole entry): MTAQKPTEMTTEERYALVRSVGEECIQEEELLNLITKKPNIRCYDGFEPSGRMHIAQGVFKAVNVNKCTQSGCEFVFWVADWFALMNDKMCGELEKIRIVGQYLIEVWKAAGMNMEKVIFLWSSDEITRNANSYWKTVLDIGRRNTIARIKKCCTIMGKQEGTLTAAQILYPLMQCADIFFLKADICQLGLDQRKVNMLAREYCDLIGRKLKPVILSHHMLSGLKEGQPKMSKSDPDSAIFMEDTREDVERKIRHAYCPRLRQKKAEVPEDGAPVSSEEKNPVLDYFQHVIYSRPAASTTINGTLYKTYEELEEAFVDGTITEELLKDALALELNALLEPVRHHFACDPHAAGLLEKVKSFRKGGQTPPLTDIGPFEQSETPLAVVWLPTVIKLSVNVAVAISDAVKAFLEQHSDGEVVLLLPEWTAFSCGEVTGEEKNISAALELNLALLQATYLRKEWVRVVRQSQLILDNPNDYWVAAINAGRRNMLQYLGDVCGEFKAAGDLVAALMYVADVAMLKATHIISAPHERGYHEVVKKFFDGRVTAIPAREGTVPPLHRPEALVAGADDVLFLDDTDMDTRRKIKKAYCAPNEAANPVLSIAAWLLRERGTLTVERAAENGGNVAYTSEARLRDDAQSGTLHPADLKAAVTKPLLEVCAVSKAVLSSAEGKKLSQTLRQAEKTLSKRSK
# [10] = target: T4, Tyrosyl-tRNA synthetase, putative (Trypanosoma cruzi (strain CL Brener)); assay: Trypanosoma cruzi tyrosyl tRNA synthetase (TcYRS) SOP; assay type: functional; settings: 30 µM
# [11] = target: Chromo domain-containing protein 1 (Saccharomyces cerevisiae (strain ATCC 204508 / S288c) (Baker's yeast)) (UniProt P32657); assay: ScCHD-1 Enzyme Inhibition Assay; assay type: functional; settings: 30 µM; note: in the data most compounds retested in dose-response had high values
# Sequence of Chromo domain-containing protein 1 (Saccharomyces cerevisiae (strain ATCC 204508 / S288c) (Baker's yeast)) (P32657 whole entry, the tested form may be a part): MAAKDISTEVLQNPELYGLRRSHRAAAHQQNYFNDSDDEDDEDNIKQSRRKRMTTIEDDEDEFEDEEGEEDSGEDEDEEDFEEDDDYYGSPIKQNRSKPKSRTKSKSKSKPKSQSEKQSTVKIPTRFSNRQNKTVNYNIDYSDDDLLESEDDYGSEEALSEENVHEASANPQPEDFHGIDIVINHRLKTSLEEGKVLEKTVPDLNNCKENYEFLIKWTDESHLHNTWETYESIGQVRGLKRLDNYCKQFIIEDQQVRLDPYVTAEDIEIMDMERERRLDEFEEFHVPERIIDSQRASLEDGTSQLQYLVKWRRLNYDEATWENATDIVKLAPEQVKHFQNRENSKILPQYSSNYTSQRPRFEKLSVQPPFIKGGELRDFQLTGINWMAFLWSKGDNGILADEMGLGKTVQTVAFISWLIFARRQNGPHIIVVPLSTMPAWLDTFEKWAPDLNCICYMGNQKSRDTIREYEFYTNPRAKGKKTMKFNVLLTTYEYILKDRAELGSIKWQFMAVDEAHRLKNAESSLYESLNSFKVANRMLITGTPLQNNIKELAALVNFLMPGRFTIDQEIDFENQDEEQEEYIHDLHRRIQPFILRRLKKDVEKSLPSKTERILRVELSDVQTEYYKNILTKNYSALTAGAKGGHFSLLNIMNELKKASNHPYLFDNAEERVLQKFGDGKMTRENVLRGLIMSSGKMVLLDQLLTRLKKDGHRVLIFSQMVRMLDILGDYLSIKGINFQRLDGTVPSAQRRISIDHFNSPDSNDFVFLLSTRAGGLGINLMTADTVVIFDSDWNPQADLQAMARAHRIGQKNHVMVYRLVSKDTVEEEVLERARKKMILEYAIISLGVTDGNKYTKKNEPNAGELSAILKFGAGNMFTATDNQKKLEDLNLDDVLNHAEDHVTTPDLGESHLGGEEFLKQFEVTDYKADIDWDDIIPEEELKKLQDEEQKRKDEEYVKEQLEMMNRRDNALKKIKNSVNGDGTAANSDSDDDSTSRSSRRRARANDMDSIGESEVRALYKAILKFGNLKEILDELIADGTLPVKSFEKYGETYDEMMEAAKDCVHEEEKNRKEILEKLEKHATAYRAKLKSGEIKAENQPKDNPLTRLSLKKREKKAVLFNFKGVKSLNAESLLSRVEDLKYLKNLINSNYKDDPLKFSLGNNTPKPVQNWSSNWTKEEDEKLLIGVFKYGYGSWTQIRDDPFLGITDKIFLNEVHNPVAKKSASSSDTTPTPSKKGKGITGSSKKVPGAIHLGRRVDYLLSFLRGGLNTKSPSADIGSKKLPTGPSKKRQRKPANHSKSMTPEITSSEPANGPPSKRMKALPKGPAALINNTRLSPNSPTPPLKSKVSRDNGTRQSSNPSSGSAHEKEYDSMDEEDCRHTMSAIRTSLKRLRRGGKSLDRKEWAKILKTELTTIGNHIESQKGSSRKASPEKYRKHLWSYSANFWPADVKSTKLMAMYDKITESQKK
# Sequence of Protein translocase subunit SecA (Escherichia coli (strain K12)) (P10408 whole entry): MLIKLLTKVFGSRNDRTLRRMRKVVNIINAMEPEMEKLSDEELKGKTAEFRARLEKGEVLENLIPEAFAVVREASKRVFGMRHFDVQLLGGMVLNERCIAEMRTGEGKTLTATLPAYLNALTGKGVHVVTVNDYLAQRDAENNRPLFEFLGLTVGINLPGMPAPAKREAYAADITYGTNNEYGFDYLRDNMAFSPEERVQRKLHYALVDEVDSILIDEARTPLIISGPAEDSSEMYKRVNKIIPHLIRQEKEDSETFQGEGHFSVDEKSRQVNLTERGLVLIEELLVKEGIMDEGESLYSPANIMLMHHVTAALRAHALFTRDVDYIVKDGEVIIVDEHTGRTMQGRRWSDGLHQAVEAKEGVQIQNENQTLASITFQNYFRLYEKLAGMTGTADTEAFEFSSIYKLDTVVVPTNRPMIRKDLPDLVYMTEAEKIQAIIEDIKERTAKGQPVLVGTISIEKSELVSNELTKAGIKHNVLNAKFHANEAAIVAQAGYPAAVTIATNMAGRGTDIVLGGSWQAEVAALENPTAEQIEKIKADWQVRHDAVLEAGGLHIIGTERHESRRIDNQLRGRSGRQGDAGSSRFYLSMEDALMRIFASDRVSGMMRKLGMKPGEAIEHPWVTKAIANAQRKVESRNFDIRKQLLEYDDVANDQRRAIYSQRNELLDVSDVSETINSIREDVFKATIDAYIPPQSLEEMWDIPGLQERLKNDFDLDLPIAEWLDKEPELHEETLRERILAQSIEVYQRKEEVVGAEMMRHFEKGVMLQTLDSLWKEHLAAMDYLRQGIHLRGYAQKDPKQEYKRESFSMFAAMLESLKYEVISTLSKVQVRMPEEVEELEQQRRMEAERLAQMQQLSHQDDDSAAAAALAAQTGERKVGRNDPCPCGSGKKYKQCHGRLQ
SMILES,Percent Effect [1] [%],Percent Effect [2] [%],Percent Effect [3] [%],Percent Effect [4] [%],Percent Effect [5] [%],Percent Effect [6] [%],Percent Effect [7] [%],Percent Effect [8] [%],Percent Effect [9] [%],Percent Effect [10] [%],Percent Effect [11] [%]
COc1ccccc1CN1C(=O)O[C@@H]2CN(c3nccs3)C[C@@H]21,-8.53,0,2,2.51,-5.75,-3.12,11.2,15.3,2.73,3.7,-3.84
COCCNc1nc(C2CCCC2)nc2c1CCNCC2,-0.492,-2.7,-0.634,-1.74,4.83,1.91,-38.6,-3.26,10.1,19.5,-2.52
COc1cccc(N2CCN(Cc3ncc[nH]3)CC2=O)c1,-0.114,6.94,-20.4,-7.16,-1.85,-0.442,12.3,-17.7,-2.1,10.3,-4.76
Cc1ccc(N2CC3(CCN(C(=O)c4ccoc4)C3)C2)nn1,-2.51,15.6,2.65,11.4,3.64,-143,9.48,0.925,5.38,13.6,-5.33
Cc1cnn(CC2CN(Cc3nc(-c4ccoc4)no3)CCO2)c1 (configuration not stated),-2.87,8.11,-1.58,1.14,7.08,0.401,2.16,13.1,3.45,11.1,-9.57
CC(C)OCCOCc1cccc(NC(=O)NCc2ccccn2)c1,-5.4,10.4,0.256,12,6.79,-24.8,19.3,-1.08,2.15,8.64,-6.3
COCCNC(=O)NCc1ccc(OC(C)C)c(F)c1,-5.47,10.5,-1.85,9.7,8.5,-4.68,5.67,2.01,5.42,13.6,0.0512
O=C(c1ccc[nH]1)N1CCn2cc(Cn3cncn3)nc2C1,-0.971,2.67,2.39,-2.2,-3.94,3.03,11.2,13.4,3.19,-1.28,-3.1
CSc1ncccc1C(=O)N1C[C@H]2CC[C@@H]1CN(c1cnccn1)C2,-6.82,7.79,4.77,7.96,-3.44,-29,10.5,-1.66,5.38,8.64,0.924
CCc1ccc(-n2c(=O)[nH]c3nc(N4CCSCC4)ncc3c2=O)cc1,-2.14,21.1,0.234,-5.88,1.85,5.92,15.8,-2.32,0,5.2,45.8
CCc1noc(C2CCN(C(=O)CCn3nc(C)cc3C)CC2)n1,-4.24,18.2,0.146,12.9,8.55,-5.52,14.8,-6.48,8.6,16.1,-7.88
CC(C)CCn1c(=O)nc2n1C(=O)N(c1ccc(F)cc1)C2,-5.09,-2.63,10.5,-4.96,-1.46,-10.7,12.4,13.5,-2.13,-10.4,15.2
COc1c(CNC2CCOc3ccccc32)c(C(C)C)nn1C (configuration not stated),-0.153,-48.6,-2.39,7.95,1.58,0.924,3.95,0.812,7.92,18.3,-6.55
CCn1ncnc1C(C)NC(=O)C1CCN(C(C)C)CC1 (configuration not stated),-3.72,5.41,-4.36,22.1,0.0978,2.73,15,-2.01,9.68,21,-5.24
N#Cc1ccc(N2CCCN(C(=O)CC3CCCO3)CC2)cc1 (configuration not stated),-4.45,5.41,7.34,18.8,5.19,-5.61,-2.34,10.8,0.493,16.1,-12.8
CC1CN(C(=O)c2ccn(-c3cccc(Cl)c3)n2)CCO1 (configuration not stated),-7.39,20.8,0.341,6.09,7.87,-2.13,17.4,16.3,8.74,24.4,-10.1
CCS(=O)(=O)N1CCc2ccc(NC(=O)Nc3ccc(F)cc3F)cc21,-3.73,7.79,2.67,-0.508,8.58,-3.23,23,-1.71,-2.12,6.41,-9.26
O=S1(=O)CCCN1Cc1coc(-c2cccs2)n1,-1.93,15.3,-14.2,1.81,2.82,13.2,23.3,-8.56,5.26,12.8,-3.41
CC(=O)N1CCCCC1c1cc(C(=O)N2CCOCC2)[nH]n1 (configuration not stated),-1.41,14.9,11,-1.29,-1.38,-0.232,6.86,2.98,5.38,14.3,-10.1
Cc1noc(C)c1C(=O)NCC(c1ccc(F)cc1)N(C)C (configuration not stated),-3.62,8.11,1.69,-12.4,-3.25,0.924,0.898,16.5,5.94,13.4,0.216
COc1ccccc1CCNC(=O)CN1CCCC1c1noc(C)n1 (configuration not stated),-1.65,2.63,3.18,11.8,-1.69,1.53,12.9,5.32,4.41,17.1,-5.97
COc1ccc(C(=O)N2CCCCC2Cn2cccn2)c(F)c1 (configuration not stated),-1.68,15.6,2.24,6.84,1.5,-1.42,13.7,-14.3,6.8,14.6,-9.15
